In PubChem BioAssay one finds z-score and composite z-score data, which are given here for four molecules.

Molecules are shown by their SMILES. The source made the active and inactive calls.

Assay [1] is described as follows: optical density shifts of acrAB sulA E. coli – strain DRC41, OD650, 48 h, E. coli filamentation inducer project, primary screen (AID 1152).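 Further: E. coli MC1000 strain DRC41 lacking acrAB efflux pump and sulA.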 Conditions: higher = more signal, called active from +8 up or from −8 down.
The nature of assay [2]: probe aLefty1 binding on compound microarray – biochemical, small-molecule microarray, 635/667 nm fluorescence, primary screen (AID 1153).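 Further: score merges spot fluorescence with signal-to-noise ratio from the scanned slide images.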 To be noted: higher = more signal.
Assay [3] can be described thus: plasmodial surface anion channel blockers, osmotic lysis – cell-based, P. falciparum Indochina, OD700, 1 h, primary screen (AID 1154). To be noted: P. falciparum Indochina infected RBC osmotic lysis, higher = more signal, called active from +8 up or from −8 down.
The nature of assay [4]: plasmodial surface anion channel blockers, osmotic lysis – cell-based, P. falciparum Indochina, OD700, 2 h, primary screen (AID 1155).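 Further: lysis reports solute entry through the parasite surface anion channel PSAC.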 To be noted: P. falciparum Indochina infected erythrocytes, higher = more signal, called active from +8 up or from −8 down.
Assay [5] can be described thus: changes in parasitized red cell lysis, either direction – P. falciparum Indochina, OD700, 3 h, PSAC antagonist project, primary screen (AID 1156). To be noted: P. falciparum-infected erythrocytes, osmotic lysis, higher = more signal, called active from +8 up or from −8 down.
The nature of assay [6]: plasmodial surface anion channel blockers, osmotic lysis – cell-based, P. falciparum Indochina, OD700, 18 h, primary screen (AID 1157). Conditions: P. falciparum Indochina infected erythrocytes, osmotic lysis OD700, 18 h; higher = more signal, called active from +8 up or from −8 down.
The nature of assay [7]: S6 kinase pathway phospho-S6 level changes – cell-based, A549, cytoblot, luminescence, serum-stimulated, primary screen (AID 1158).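 Further: serum-stimulated A549 lung adenocarcinoma cells; signal is phosphorylated S6 detected by cytoblot immunostaining with HRP secondary.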 Conditions: 5 h, higher = more signal.
For assay [8], the target named is NADPH oxidase 2 (Homo sapiens) (UniProt P04839). In words: compounds shifting NOX2 Amplex Red fluorescence – cell-based, HEK293-NOX2, PMA-stimulated, NOX inhibitor project, primary screen (AID 1159). Further: test concentration not given here. Conditions: 45 min, higher = more signal, called active from +8 up or from −8 down.
Chain of NADPH oxidase 2 (Homo sapiens) (P04839 whole entry, looked up): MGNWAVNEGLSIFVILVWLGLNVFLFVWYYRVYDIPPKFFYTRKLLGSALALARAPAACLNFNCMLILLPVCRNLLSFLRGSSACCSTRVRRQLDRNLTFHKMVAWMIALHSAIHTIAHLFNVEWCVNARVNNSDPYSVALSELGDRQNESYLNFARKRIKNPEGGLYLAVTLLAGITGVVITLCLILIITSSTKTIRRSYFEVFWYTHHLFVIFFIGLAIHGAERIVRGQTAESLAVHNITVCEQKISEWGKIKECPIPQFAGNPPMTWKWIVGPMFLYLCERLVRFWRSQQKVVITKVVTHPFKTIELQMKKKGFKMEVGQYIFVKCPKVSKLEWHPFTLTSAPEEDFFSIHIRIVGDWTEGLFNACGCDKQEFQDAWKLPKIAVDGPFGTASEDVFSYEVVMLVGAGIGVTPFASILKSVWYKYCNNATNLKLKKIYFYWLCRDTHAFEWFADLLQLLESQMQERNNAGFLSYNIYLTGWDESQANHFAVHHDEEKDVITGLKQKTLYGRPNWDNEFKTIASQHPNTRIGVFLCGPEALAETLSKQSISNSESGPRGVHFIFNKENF
The target in assay [9] is NADPH oxidase 4 (Homo sapiens) (UniProt Q9NPH5). Nature of the assay: compounds shifting NOX4 Amplex Red fluorescence – cell-based, HEK293-NOX4, tetracycline-induced, NOX inhibitor project, primary screen (AID 1160). To be noted: HEK293-NOX4, Amplex Red H2O2 fluorescence, 45 min; higher = more signal, called active from +8 up or from −8 down.
Chain of NADPH oxidase 4 (Homo sapiens) (Q9NPH5 whole entry, looked up): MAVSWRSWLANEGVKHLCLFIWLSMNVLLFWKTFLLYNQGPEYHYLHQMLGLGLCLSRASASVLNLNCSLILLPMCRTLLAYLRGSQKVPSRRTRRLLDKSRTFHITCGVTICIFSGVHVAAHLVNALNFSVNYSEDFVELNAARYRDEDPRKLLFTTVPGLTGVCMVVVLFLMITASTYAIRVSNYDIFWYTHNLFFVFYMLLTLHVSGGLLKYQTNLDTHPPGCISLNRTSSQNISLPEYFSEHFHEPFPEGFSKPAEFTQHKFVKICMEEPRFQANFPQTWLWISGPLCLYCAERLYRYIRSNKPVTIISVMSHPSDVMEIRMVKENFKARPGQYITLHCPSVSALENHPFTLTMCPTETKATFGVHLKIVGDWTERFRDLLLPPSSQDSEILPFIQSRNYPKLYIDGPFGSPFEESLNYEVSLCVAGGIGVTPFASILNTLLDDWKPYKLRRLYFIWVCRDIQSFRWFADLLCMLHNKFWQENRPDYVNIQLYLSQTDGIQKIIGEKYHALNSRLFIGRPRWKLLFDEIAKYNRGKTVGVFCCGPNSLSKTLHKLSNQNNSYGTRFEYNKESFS
The target of assay [10] is NADPH oxidase 5 (Homo sapiens) (UniProt Q96PH1). In words: compounds shifting NOX5 Amplex Red fluorescence – cell-based, HEK293-NOX5, NOX inhibitor project, primary screen (AID 1161). Conditions: HEK293-NOX5, ionomycin, 45 min, higher = more signal.
Chain of NADPH oxidase 5 (Homo sapiens) (Q96PH1 whole entry, looked up): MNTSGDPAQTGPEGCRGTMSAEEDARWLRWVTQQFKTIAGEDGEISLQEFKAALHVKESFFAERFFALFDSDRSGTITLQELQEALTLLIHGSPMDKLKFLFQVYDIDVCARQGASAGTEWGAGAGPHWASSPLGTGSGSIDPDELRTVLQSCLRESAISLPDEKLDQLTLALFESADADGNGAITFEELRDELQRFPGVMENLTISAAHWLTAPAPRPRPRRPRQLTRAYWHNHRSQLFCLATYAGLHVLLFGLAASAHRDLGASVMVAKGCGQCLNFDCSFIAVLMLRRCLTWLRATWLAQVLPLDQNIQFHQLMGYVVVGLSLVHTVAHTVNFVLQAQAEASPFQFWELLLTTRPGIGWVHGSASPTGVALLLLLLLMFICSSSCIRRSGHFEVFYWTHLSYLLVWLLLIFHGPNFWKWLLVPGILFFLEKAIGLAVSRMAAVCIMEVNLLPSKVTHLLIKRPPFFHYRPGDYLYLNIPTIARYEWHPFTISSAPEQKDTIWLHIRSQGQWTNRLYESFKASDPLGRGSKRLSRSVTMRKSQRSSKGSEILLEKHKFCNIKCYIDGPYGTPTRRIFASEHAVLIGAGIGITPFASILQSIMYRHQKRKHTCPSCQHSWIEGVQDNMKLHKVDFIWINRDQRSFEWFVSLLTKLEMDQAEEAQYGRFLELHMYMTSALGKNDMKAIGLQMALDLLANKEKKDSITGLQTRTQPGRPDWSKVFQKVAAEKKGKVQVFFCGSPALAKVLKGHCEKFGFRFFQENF
The nature of assay [11]: compound effects on lung adenocarcinoma cell viability – A549, calcein-AM fluorescence, 48 h, basal, profiling panel (AID 1162). Further: test concentration not given here. To be noted: higher = more signal.
Assay [12] can be described thus: compound effects on differentiated 3T3-L1 adipocyte viability – cell-based, 3T3-L1 adipocytes, calcein-AM fluorescence, 48 h, basal, profiling panel (AID 1163). Further: test concentration not given here. To be noted: 3T3-L1 adipocytes viability, higher = more signal.
A short description of assay [13]: compound effects on hepatocellular carcinoma cell viability – HepG2, calcein-AM fluorescence, 48 h, basal, profiling panel (AID 1164). Further: test concentration not given here. Conditions: higher = more signal.
Assay [14] in a line: compound effects on multiple myeloma cell viability – MM1S, calcein-AM fluorescence, 48 h, basal, profiling panel (AID 1165).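 Further: viability of MM1S multiple myeloma cells under basal unstimulated conditions; test concentration not given here.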 To be noted: higher = more signal.
Assay [15] is described as follows: calcein-AM signal in unstimulated myeloma cells – cell-based, calcein-AM fluorescence, 48 h, PK04 Diversity Set, profiling panel (AID 1166).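 Further: cells grown under basal conditions without added stimulus; test concentration not given here.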 Conditions: RPMI8226 myeloma viability, higher = more signal.
A short description of assay [16]: JC-1 mitochondrial signal, unstimulated HepG2 cells – cell-based, JC-1 fluorescence, 24 h, 100 nL compound, profiling panel (AID 1167). Further: test concentration not given here. To be noted: HepG2 mitochondrial potential, higher = more signal.
The nature of assay [17]: JC-1 mitochondrial signal, unstimulated adipocytes – cell-based, JC-1 fluorescence, 3T3-L1 adipocytes, 24 h, 100 nL compound, profiling panel (AID 1168). Further: test concentration not given here. Conditions: JC-1 mitochondrial fluorescence, higher = more signal, called active from +8 up or from −8 down.
The nature of assay [18]: JC-1 mitochondrial signal, unstimulated myeloma cells – cell-based, JC-1 fluorescence, RPMI8226, 24 h, 100 nL compound, profiling panel (AID 1169). Further: test concentration not given here. To be noted: JC-1 mitochondrial potential fluorescence, higher = more signal.
A short description of assay [19]: JC-1 mitochondrial signal, unstimulated MM1S myeloma – cell-based, JC-1 fluorescence, 24 h, 100 nL compound, profiling panel (AID 1170). Further: test concentration not given here. To be noted: MM1S mitochondrial potential, higher = more signal.
The nature of assay [20]: resazurin metabolic signal in A549 cells – cell-based, resazurin fluorescence, 24 h, PK04 Diversity Set, profiling panel (AID 1171). Further: test concentration not given here. Conditions: A549 viability, higher = more signal, called active from +8 up or from −8 down. Background: Resazurin is reduced to fluorescent resorufin, in cell work by metabolically active cells.

Take `COCCOC(=O)N1C(=O)[C@@]2(c3cc(C#CCC(C(=O)OC)C(=O)OC)ccc31)[C@H](c1ccccc1OCCO)N1[C@H](c3ccccc3)[C@H](c3ccccc3)OC(=O)[C@H]1[C@@H]2C(=O)N1CCCCCCC1`: the z-score in assay [1] is 0.0371 (inactive); in assay [3], 0.998 (inactive); in [4], 1.01 (inactive); in [5], 0.259 (inactive); in assay [6], 0.508 (inactive); in [7], 0.0992. Moreover, the z-score in assay [8] is 0.0483 (inactive); in [9], 0.309 (inactive); in assay [10], 1.52; in [11], 0.579; in [12] it was -0.219; in [13] it was 0.779. For the same molecule, the z-score was -0.895 in assay [14]; 0.103 in [15]; 0.335 in assay [16]; 2.19 (inactive) in [17]; -0.641 in assay [18]; -1.34 in assay [19]. Besides, the z-score in assay [20] is 0.719 (inactive). Also, the composite z-score in assay [2] turned out to be 2.43.

Regarding `NC(=O)NCC#Cc1ccc2c(c1)[C@]1(C(=O)N2)[C@H](C(N)=O)[C@H]2C(=O)O[C@H](c3ccccc3)[C@H](c3ccccc3)N2[C@@H]1c1ccccc1OCCO`, the z-score in assay [1] is -0.925 (inactive); in assay [3], 2.15 (inactive); in assay [4] it was 0.0353 (inactive); in [5], -3.88 (inactive); in [6] it was -0.146 (inactive); in assay [7], -0.128. The z-score in assay [8] was 2.1 (inactive); in [9] it was 1 (inactive); in assay [10], 0.53; in assay [11], -1.23; in [12] it was 0.634; in assay [13] it was -0.945. Also, the z-score was -0.211 in [14]; -0.186 in [15]; -1.01 in [16]; -0.287 (inactive) in [17]; -1.05 in [18]; -0.386 in assay [19]. The z-score in assay [20] is 0.79 (inactive). The same molecule had a composite z-score in assay [2] of 0.199.

Turning to `COC(=O)[C@@]1(Cc2ccc(OC)cc2)[C@H]2c3cc(C(=O)N(C)C)n(CCc4ccc(OC)c(Br)c4)c3C[C@H]2CN1C(=O)c1ccccc1`, the z-score in assay [1] was -1.52 (inactive); in assay [3] it was 3.73 (inactive); in [4] it was 1.39 (inactive); in assay [5] it was 0.307 (inactive); in assay [6], 1.35 (inactive); in assay [7], -0.21. The z-score in assay [8] is -0.052 (inactive); in assay [9], 0.493 (inactive); in [10], 0.527; in assay [11], -1.55; in assay [12], -1.08; in assay [13], -0.992. Besides, the z-score in [14] is -1.6; in [15] it was -4.57; in assay [16], 2.92; in assay [17], -1.39 (inactive); in assay [18], -0.855; in [19], -2.23. For the same molecule, in [20], the z-score is -1.39 (inactive). This molecule also showed a composite z-score in assay [2] of 1.61.

On to `CCOC(=O)C[C@H]1[C@H](OC(=O)c2cc3ccccc3oc2=O)[C@@H](NC(=O)c2ccc3ccccc3c2)c2cc(OCCCO)ccc2N1C(=O)c1ccc2ccccc2n1`, for which the z-score is 2.1 (inactive) in assay [1]; 11.1 (active) in assay [3]; 1.42 (inactive) in assay [4]; 0.865 (inactive) in assay [5]; 0.868 (inactive) in assay [6]; 0.63 in assay [7]. The z-score in [8] was 0.985 (inactive); in assay [9], 0.873 (inactive); in assay [10] it was 2.17; in [11], 0.418; in [12], 1.48; in assay [13], -0.0664. Besides, the z-score is 0.555 in assay [14]; 0.167 in assay [15]; 0.158 in assay [16]; -0.0237 (inactive) in assay [17]; -0.233 in assay [18]; 0.197 in assay [19]. Besides, the z-score in assay [20] was -0.194 (inactive). In assay [2], this molecule gave a composite z-score of 0.19.
